According to PubChem BioAssay (NCI):
Compounds without any hit were thinned out: in the full panel of roughly 79,000, 15% have a hit. Calls of active or inactive are those of the source. No stated cut-off is given here; in the data, active means growth inhibition above about 70%; inactive means the rest.

Legend:
[1] = NCI Yeast Anticancer Drug Screen. Data for the rad50 strain (AID 155);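 further: 0% = growth of vehicle-only cultures of the same strain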; settings: S. cerevisiae rad50 strain growth inhibition; at 50.0 µM; stronger effect = higher value
Outline: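 Inhibition values express reduced yeast growth in compound-treated cultures relative to vehicle-treated controls.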

[2] = NCI Yeast Anticancer Drug Screen. Data for the mec2-1 strain (AID 157); settings: S. cerevisiae mec2-1 strain, at 50.0 µM, stronger effect = higher value
Outline: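 Vehicle-treated cultures served as reference for growth inhibition of compound-exposed mec2-1 yeast.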

[3] = NCI Yeast Anticancer Drug Screen. Data for the sgs1 mgt1 strain (AID 161);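 further: 0% = growth of cultures given vehicle only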; settings: S. cerevisiae sgs1 mgt1 strain, at 50.0 µM, stronger effect = higher value
Outline: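 Read-out: growth inhibition vs vehicle controls. Cells: mutant yeast strain deficient in DNA damage repair.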

[4] = NCI Yeast Anticancer Drug Screen. Data for the cln2 rad14 strain (AID 165);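 further: 0% = growth equal to vehicle treated cultures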; settings: S. cerevisiae cln2 rad14 strain, at 50.0 µM, stronger effect = higher value
Outline: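 Each compound was tested on cln2 rad14 yeast. Inhibition of growth was calculated against vehicle-exposed controls.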

[5] = NCI Yeast Anticancer Drug Screen. Data for the bub3 strain (AID 167); settings: S. cerevisiae bub3 mutant strain, at 50.0 µM, stronger effect = higher value
Outline: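 Steps: expose the mutant yeast strain to compound; grow alongside vehicle-treated cultures; measure growth; express inhibition against the vehicle cultures.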

[6] = NCI Yeast Anticancer Drug Screen. Data for the mlh1 rad18 strain (AID 175); settings: S. cerevisiae mlh1 rad18 strain growth inhibition; at 50.0 µM; stronger effect = higher value
Outline: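 Vehicle-treated cultures served as the reference for growth inhibition in a yeast strain carrying DNA damage repair alterations exposed to each compound.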

Measured: growth inhibition

CNC(=O)OCC1=CC(=O)C=C(OC)C1=O
inactive: [1] 7.3% | [2] -14.9% | [3] 18.4% | [4] 14.4% | [5] 2.45% | [6] 9%

COc1ccc(NC(=S)N=Nc2c(O)[nH]c3ccccc23)cc1
inactive: [1] -43.2% | [2] -50% | [3] -33.9% | [4] -13.8% | [5] -41.4% | [6] -30.6%

COc1cc2c(c(OC)c1OC)-c1ccc(SC)c(=O)cc1[C@@H](NC(=O)CO)CC2
inactive: [1] 30% | [2] 14.3% | [3] 19.6% | [4] 19.6% | [5] 21.1% | [6] 22.2%

O=C1c2ccccc2C(O)N1CCc1c[nH]c2ccccc12 (stereo not given)
inactive: [1] 12.4% | [2] -24.1% | [3] -12.1% | [4] 8.2% | [5] 1.3% | [6] -10.9%

c1ccc2c(c1)n1nnnc1c1nnnn21
inactive: [1] 34.6% | [2] -10.4% | [3] 20.1% | [4] 23.7% | [5] 4.85% | [6] 24.4%

O=S1(=O)CC(Cl)C(I)C1 (stereo not given)
active: [1] 99.4% | [2] 99.7% | [3] 99.5% | [4] 98.8% | [5] 99.5% | [6] 99.2%

CCOCN1COCN(C)C1=O
inactive: [1] 8.1% | [2] -6.55% | [3] -6.45% | [4] 13.3% | [5] 20.1% | [6] 3.95%

COC(=O)C1CCC(C)(C(N)=O)C1(C)C (stereo not given)
inactive: [1] 16% | [2] 3% | [3] -10.9% | [4] -37.8% | [5] 5.25% | [6] 9.7%

O=C(Cc1cc2c(cc1[N+](=O)[O-])OCO2)c1c[nH]c2ccc(Br)cc12
inactive: [1] 6.45% | [2] -3.9% | [3] 19.6% | [4] 18.5% | [5] -2.2% | [6] 7.55%

C#CCOC(=O)c1ccc(C(=O)OCC#C)cc1
inactive: [1] 11.9% | [2] -17.3% | [3] -9.3% | [4] 8.35% | [5] 3.15% | [6] -20.7%

Cc1ccc(S(=O)(=O)OC[C@H]2CC=CC[C@@H]2COS(=O)(=O)c2ccc(C)cc2)cc1
inactive: [1] -18.6% | [2] 31.6% | [3] 0.6% | [4] -29.6% | [5] 3.2% | [6] -6.1%

Cc1ccc(-n2cc(-c3ccc(Cl)cc3)c3c2N=CN2NC(c4ccco4)=NC32)cc1 (stereo not given)
inactive: [1] 5.1% | [2] 14.8% | [3] -13.6% | [4] -12.4% | [5] 11% | [6] -15.3%

C=C1C(=O)O[C@@H]2C3=C(C)C(=O)C=C[C@]3(C)CC[C@@H]12
inactive: [1] 5.3% | [2] 9.05% | [3] 8.55% | [4] 0.8% | [5] 6.6% | [6] -14.3%

CC(=O)c1cc2c(cc1C)C(C(C)C)CCC2(C)C (stereo not given)
inactive: [1] 3.75% | [2] -14.6% | [3] 6.55% | [4] -18.8% | [5] 41.7% | [6] 6.85%

COC(=O)C1C2CC3C(OC(=O)C31)C2OC(=O)[C@](OC)(c1ccccc1)C(F)(F)F (stereo not given in full)
inactive: [1] 24.2% | [2] 20.9% | [3] 10.6% | [4] -25.4% | [5] 15.5% | [6] 28.6%

COc1ccccc1N=Nc1c(-c2ccccc2)nn(C(N)=S)c1-c1ccccc1
inactive: [1] 35% | [2] -5.75% | [3] 19.4% | [4] 12.2% | [5] -0.05% | [6] 6.6%

COc1ccn(C2OCCC(OC(C)=O)C2O)c(=O)n1 (stereo not given)
inactive: [1] -19.8% | [2] -24.1% | [3] 6.25% | [4] -22.9% | [5] 0.4% | [6] 11.7%

CC(C)CC(F)(C(N)=O)C(N)=O
inactive: [1] -4.6% | [2] -4.15% | [3] -3.4% | [4] -3.05% | [5] -5.65% | [6] -4.2%

S=C(Nc1ccc(Cl)cc1)Nc1ccc(Cc2ccc(NC(=S)Nc3ccc(Cl)cc3)cc2)cc1
inactive: [1] 53.9% | [2] 36.2% | [3] 49.6% | [4] 59.4% | [5] 53.6% | [6] 20.4%

Cn1cnc(N2CCCC2)c(C#N)c1=S
inactive: [1] 3.45% | [2] -4.95% | [3] -4.7% | [4] -12.2% | [5] 2.55% | [6] 0.25%

CC1(C)CCC2(CO)C(=C3C=CC4C5(C)CCC(O)C(C)(CO)C5CCC4(C)C3(C)CC2O)C1 (stereo not given)
inactive: [1] 0.45% | [2] -31.8% | [3] -0.75% | [4] -3.35% | [5] -9.5% | [6] 11.4%

C=COC(=O)N1CCCCC1
inactive: [1] -5.75% | [2] 15.8% | [3] 0.5% | [4] -13.7% | [5] -30.1% | [6] 27.4%

Cn1c(=S)sc2ccc(S(=O)(=O)C(F)F)cc21
inactive: [1] 23.7% | [2] 20.9% | [3] 4.7% | [4] 12.8% | [5] 22.6% | [6] 25.1%

CC1(C)CO/C(=C/C(=O)c2ccccc2)N1C(=O)c1ccccc1
inactive: [1] -4.6% | [2] 11.7% | [3] -6.15% | [4] 1.55% | [5] 4% | [6] -0.45%

CC(=O)OCC1OC(Sc2ccc([N+](=O)[O-])cc2)C(OC(C)=O)C(OC(C)=O)C1OC(C)=O (stereo not given)
inactive: [1] 12.3% | [2] -11.8% | [3] -12.1% | [4] -1.35% | [5] -1.05% | [6] 17.9%

CC(C)(C)SC(=S)SCC(=O)c1cc2ccccc2o1
inactive: [1] 35.7% | [2] 3.5% | [3] 41.4% | [4] 30.1% | [5] 40.8% | [6] 37.9%

CC12CC(=O)Nc3ccccc3N1C(c1ccccc1)=NO2 (stereo not given)
inactive: [1] -11.5% | [2] -29.4% | [3] -6.6% | [4] 3% | [5] -14.8% | [6] -7.4%

O=C1C=C(Nc2ccc(Cl)cc2C(=O)c2ccccc2)c2ccccc2C1=O
inactive: [1] 3% | [2] -11.7% | [3] -6.9% | [4] 22.2% | [5] -6.55% | [6] -2.9%

N#Cc1ccc(/C=N\NC(=O)CCSCCC(=O)N/N=C/c2ccc(C#N)cc2)cc1
inactive: [1] 13.2% | [2] 24.9% | [3] 7.65% | [4] 18.4% | [5] 13.1% | [6] 7.45%

c1ccc(Cc2[nH]nc(-c3n[nH]c(Cc4ccccc4)c3-c3ccccc3)c2-c2ccccc2)cc1
inactive: [1] -28.8% | [2] 18.1% | [3] -9.65% | [4] -8.35% | [5] -20.6% | [6] 8.4%

C/C(CC(C)(C)C)=N/O
inactive: [1] -24.6% | [2] -5.2% | [3] -21.8% | [4] -78.7% | [5] -14.9% | [6] -12.9%

COc1ccc(C(=O)C(C(=O)CCC(=O)Nc2cccc(Cl)c2)c2ccc(OC)cc2)cc1 (stereo not given)
inactive: [1] -25.1% | [2] -9.4% | [3] -20.2% | [4] -4.9% | [5] 0.5% | [6] -0.15%

O=C1O[C@@H](c2ccc3c(c2)OCO3)C2C(=O)O[C@@H](c3ccc4c(c3)OCO4)C12 (stereo not given in full)
inactive: [1] 13.5% | [2] 8.95% | [3] -8.15% | [4] 19.4% | [5] 2.6% | [6] 21.7%

Cc1cc2nc3c(N)ccc(N)c3nc2cc1N
inactive: [1] 5.2% | [2] 4.3% | [3] -0.65% | [4] -17.6% | [5] -29.1% | [6] -7.7%

OCCN(CCO)c1ncnc2c1ncn2Cc1ccccc1
inactive: [1] -7.15% | [2] -7.5% | [3] -7.05% | [4] -42.2% | [5] 8.15% | [6] -20.2%

CN1CCCC1c1cccnc1.O=C(O)c1ccccc1O.O=C([O-])c1ccccc1[OH2+].O=C([O-])c1ccccc1[OH2+].[Mn+2] (stereo not given)
inactive: [1] -3.05% | [2] -0.4% | [3] -24.7% | [4] -30.7% | [5] -29% | [6] 4.15%

NCc1ccc(C(=O)O)cc1
inactive: [1] -30.2% | [2] -8.9% | [3] -28% | [4] -68.7% | [5] -13% | [6] -14.6%

CN1c2cccc3cccc(c23)NC12CCCCC2
inactive: [1] 0.6% | [2] -20.5% | [3] -10.8% | [4] -62.2% | [5] 14.2% | [6] -10.8%

O=C1NCC2(CCCCCC2)O1
inactive: [1] 5.15% | [2] -0.65% | [3] 13.2% | [4] 4.95% | [5] -3.9% | [6] 6.15%

O=C(NC(Cc1ccccc1)P(=O)(O)c1ccccc1)OCc1ccccc1 (stereo not given)
inactive: [1] -8.45% | [2] -30.5% | [3] -30.2% | [4] 15.7% | [5] 2.3% | [6] -12%
